Among all 50,000 compounds or so, about 350 (0.7%) were called active. The list comes from a sample in which actives are over-represented; it also holds similar structures and randomly drawn compounds. Values without a mark were called inactive. No stated cut-off is given here; in the data, active means inhibition above about 60%; inactive means the rest.

These results are taken from PubChem BioAssay AID1992 (Sanford-Burnham Center for Chemical Genomics, 2009).

For the test, the target named is Dual specificity protein phosphatase 3 (Homo sapiens) (UniProt P51452). Kind of test: VHR1 phosphatase inhibitors, primary screen, biochemical, colorimetric, HTS (AID 1992). The conditions noted are these: recombinant VHR phosphatase, colorimetric substrate read-out; at 20 µM; hits give high values.
Sequence of Dual specificity protein phosphatase 3 (Homo sapiens) (P51452 whole entry, looked up): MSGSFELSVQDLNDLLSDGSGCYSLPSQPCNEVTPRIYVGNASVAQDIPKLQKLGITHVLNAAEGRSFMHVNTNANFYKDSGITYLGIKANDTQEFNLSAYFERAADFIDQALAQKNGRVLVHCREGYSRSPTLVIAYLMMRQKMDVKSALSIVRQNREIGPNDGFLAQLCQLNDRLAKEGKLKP
Broadly, the inhibition is the relative decrease from the control value, in per cent. Take `CC1=C(C(=O)OCc2ccccc2)C(c2ccc(C(F)(F)F)cc2)CC(=O)N1` (stereo unspecified): the inhibition was 8.1%.

Regarding `COc1ccc(C(=O)NC2CC(C)(C)NC(C)(C)C2)cc1OC`, the inhibition was -52.9%.

As for `Cn1/c(=N/N=C/c2cc(Br)ccc2O)sc2ccccc21`, the inhibition was 114% (active).

With `O=[N+]([O-])c1ccc(OCC(O)Cn2cnc3ccccc32)cc1` (stereo unspecified), the inhibition is 39%.

With `O=C1C2C(C(=O)N1/N=C/C=C/c1ccccc1)C1C=CC2C12CC2` (stereo unspecified), the inhibition was -11.9%.

For the compound `O=C(Nc1ccccc1C(=O)O)c1ccc(NC(=O)c2cccs2)cc1`, the inhibition is -7.6%.

Turning to `COc1ccccc1NC(=O)C1=C(C)Nc2sc(C#N)c(N)c2C1c1ccco1` (stereo unspecified), the inhibition is 4.4%.

As for `CCOC(=O)C1=C(O)CSC1=Nc1ccc(F)cc1`, the inhibition is 104% (active).

On to `Clc1cccc(CN2CCN(C3CCN(Cc4ccccc4)CC3)CC2)c1`, for which the inhibition is -6.2%.

With `COc1ccc(OC(C)C(=O)NCCc2nc3ccccc3[nH]2)cc1` (stereo unspecified), the inhibition was -9.3%.

Turning to `Cc1cc(NC(=O)C2CCCCC2)cc(C)c1O`, the inhibition is -10.1%.

As for `Cc1c(N(C(=O)c2cccc(Cl)c2)C(C)C)c(=O)n(-c2ccccc2)n1C`, the inhibition was -7.9%.

As to `CC1=NN(c2ccc(S(N)(=O)=O)cc2)C(=O)/C1=C\c1ccc(-c2ccc(C(=O)OC(C)C)cc2)o1`, the inhibition is -1.6%.

Take `COc1ccc(C2CC(c3ccccc3)=NN2c2ccccc2OC)cc1` (stereo unspecified): the inhibition was 8.3%.

In the case of `CCOc1ccc(N2C(=O)NC(=O)/C(=C/c3ccc(-c4ccccc4[N+](=O)[O-])o3)C2=O)cc1`, the inhibition was 19%.

With `COc1ccc(C(=O)N2CCN(Cc3cccc(OC)c3OC)CC2)cc1OC`, the inhibition was -15.2%.

Turning to `CCOC(=O)c1c(NC(=O)C23CC4CC(CC(C4)C2)C3)sc(C(=O)Nc2ccccc2OC)c1C`, the inhibition was 120% (active).

Consider `CCOc1ccc(N2C(=O)S/C(=C\c3ccccc3OC)C2=O)cc1`, for which the inhibition was -12.5%.

Turning to `COc1ccc(/C=C2/C(C)=C(C#N)c3nc(N)c(C#N)c(C)c32)cc1OC`, the inhibition was 24%.

`O=c1[nH]c(=O)n(-c2ccc(Cl)cc2)c(O)c1/C=C1/C=CC=N1`: the inhibition was 37.9%.

As to `CSc1nc(SC)c2c3c(sc2n1)COC(C)(C)C3`, the inhibition is 4.5%.

As to `O=C1NC(=S)N(c2ccc(Cl)cc2)C(=O)/C1=C/c1ccc(-c2ccccc2C(=O)O)o1`, the inhibition was 95.3% (active).

Take `S=c1n(CN2CCOCC2)nc(-c2ccccc2Cl)n1-c1ccccc1`: the inhibition is -3.8%.

On to `NC(=O)C1CCN(S(=O)(=O)c2ccc3ccccc3c2)CC1`, for which the inhibition is -3.8%.

As to `CCN(CC)c1ccc(NC(=O)c2oc3ccccc3c2C)cc1`, the inhibition is 7.4%.

Turning to `Nc1ccc2nc(Sc3nc4ccc([N+](=O)[O-])cc4s3)sc2c1`, the inhibition is -10.9%.
